Measurements as given in PubChem BioAssay (NCI).
The panel holds about 79,000 compounds, 15% with a hit somewhere; the sample as a whole holds those more often. Activity calls are given as the source filed them. No stated cut-off is given here; in the data, active means growth inhibition above about 70%; inactive means the rest.

What was measured:
[1] = NCI Yeast Anticancer Drug Screen. Data for the rad52 strain (AID 147);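 further: 0% = growth of vehicle-treated control cultures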; settings: S. cerevisiae rad52 mutant growth inhibition, active compounds read high
In short: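 Screen used a yeast mutant impaired in DNA repair. After compound exposure, growth was measured. Values reflect inhibition compared with vehicle-treated cells.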

[2] = NCI Yeast Anticancer Drug Screen. Data for the wt1 strain (AID 149);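 further: 0% = growth of vehicle-treated wt1 cultures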; settings: S. cerevisiae wt1 strain (SPY 50644) growth inhibition, active compounds read high
In short: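 Compounds are added to wt1 yeast cultures. Growth is then measured. Inhibition is expressed relative to vehicle-treated controls.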

[3] = NCI Yeast Anticancer Drug Screen. Data for the rad50EPP+ strain (AID 151);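 further: 0% = growth of vehicle-treated control cultures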; settings: S. cerevisiae rad50 mutant strain, active compounds read high
In short: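 Exposing the rad50EPP+ strain to each compound, growth was compared with vehicle-only cultures to give inhibition.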

[4] = NCI Yeast Anticancer Drug Screen. Data for the mgt1 strain (AID 153); settings: S. cerevisiae mgt1 mutant growth inhibition, active compounds read high
In short: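 Genetically defined yeast (mgt1) treated with compound; inhibition of growth expressed against vehicle-treated controls.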

[5] = NCI Yeast Anticancer Drug Screen. Data for the rad50 strain (AID 155);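 further: 0% = growth of vehicle-only cultures of the same strain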; settings: S. cerevisiae rad50 strain growth inhibition, active compounds read high
In short: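 Inhibition values express reduced yeast growth in compound-treated cultures relative to vehicle-treated controls.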

[6] = NCI Yeast Anticancer Drug Screen. Data for the mec2-1 strain (AID 157); settings: S. cerevisiae mec2-1 strain, active compounds read high
In short: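 Readout is yeast growth inhibition, normalised to vehicle-treated controls, in the mec2-1 strain exposed to compound.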

[7] = NCI Yeast Anticancer Drug Screen. Data for the rad14 strain (AID 159);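 further: 0% = growth of vehicle-treated control cultures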; settings: S. cerevisiae rad14 strain growth inhibition, active compounds read high
In short: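 A mutant yeast strain defective in DNA damage repair is treated with compound; inhibition of its growth is scored against untreated, vehicle-exposed cultures.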

[8] = NCI Yeast Anticancer Drug Screen. Data for the sgs1 mgt1 strain (AID 161);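 further: 0% = growth of cultures given vehicle only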; settings: S. cerevisiae sgs1 mgt1 strain, active compounds read high
In short: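 Growth of a repair-deficient yeast mutant was monitored after compound treatment and expressed as inhibition relative to vehicle-treated cultures.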

[9] = NCI Yeast Anticancer Drug Screen. Data for the CLN2oe strain (AID 163);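 further: 0% = growth of vehicle-only control cultures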; settings: S. cerevisiae CLN2oe strain, active compounds read high
In short: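 Values reflect how much compound exposure reduced yeast growth, referenced to vehicle-exposed cells. Assay organism is a strain with a defined genetic change affecting cell-cycle control.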

[10] = NCI Yeast Anticancer Drug Screen. Data for the cln2 rad14 strain (AID 165);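 further: 0% = growth equal to vehicle treated cultures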; settings: S. cerevisiae cln2 rad14 strain, active compounds read high
In short: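 Relative to vehicle controls, growth inhibition of compound-treated cln2 rad14 yeast was recorded.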

[11] = NCI Yeast Anticancer Drug Screen. Data for the bub3 strain (AID 167); settings: S. cerevisiae bub3 mutant strain, active compounds read high
In short: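 Steps: expose the mutant yeast strain to compound; grow alongside vehicle-treated cultures; measure growth; express inhibition against the vehicle cultures.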

[12] = NCI Yeast Anticancer Drug Screen. Data for the wt2 strain (AID 169);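 further: 0% = growth of vehicle-treated yeast cultures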; settings: S. cerevisiae wt2 strain growth inhibition, active compounds read high
In short: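 Values express reduction in yeast growth under compound treatment, referenced to vehicle-treated cells.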

[13] = NCI Yeast Anticancer Drug Screen. Data for the mlh1 strain (AID 171);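 further: 0% = growth of vehicle-treated control cultures of the same strain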; settings: S. cerevisiae mlh1 strain growth inhibition, active compounds read high
In short: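 Steps: expose the defined-mutant yeast strain to compound; expose a parallel culture to vehicle; measure growth; express compound effect as inhibition relative to the vehicle culture.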

[14] = NCI Yeast Anticancer Drug Screen. Data for the sgs1 strain (AID 173);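 further: 0% = growth of vehicle-only control cultures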; settings: S. cerevisiae sgs1 mutant, active compounds read high
In short: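 Treat defined-mutant yeast with compound; measure growth; calculate inhibition relative to vehicle-treated cells.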

[15] = NCI Yeast Anticancer Drug Screen. Data for the mlh1 rad18 strain (AID 175); settings: S. cerevisiae mlh1 rad18 strain growth inhibition, active compounds read high
In short: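 Test agents were incubated with a yeast strain of defined genotype (DNA damage repair defect). Inhibition of growth was derived by comparison with vehicle-exposed cultures.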

[16] = NCI Yeast Anticancer Drug Screen. Data for the rad18 strain (AID 177); settings: S. cerevisiae rad18 mutant growth inhibition, active compounds read high
In short: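 A genetically defined yeast mutant impaired in DNA damage repair was treated with test compounds, then its growth was measured against cultures receiving vehicle alone.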

[17] = at 5.0 µM (retest, dose inferred, filed as 0.5)
[18] = at 50.0 µM (retest, dose inferred, filed as 5.0)

Measured: growth inhibition

O=C1C=CC(=O)C1(Br)Br
active: [1]; at 33.0 µM 95% | [1]; at 100.0 µM 99% | [2]; at 100.0 µM 99% | [3]; at 33.0 µM 71% | [3]; at 100.0 µM 99% | [4]; at 33.0 µM 91% | [4]; at 100.0 µM 99% | [5]; at 33.0 µM 94% | [5]; [18] 99% | [5]; at 50.0 µM 99.6% | [5]; at 100.0 µM 99% | [6]; at 33.0 µM 77% | [6]; [18] 100% | [6]; at 50.0 µM 99.8% | [6]; at 100.0 µM 99% | [7]; at 33.0 µM 88% | [7]; at 100.0 µM 99% | [8]; [18] 99% | [8]; at 50.0 µM 99.2% | [9]; at 33.0 µM 75% | [9]; at 100.0 µM 98% | [10]; [18] 99% | [10]; at 50.0 µM 99.2% | [11]; at 33.0 µM 95% | [11]; [18] 99% | [11]; at 50.0 µM 99.4% | [11]; at 100.0 µM 99% | [12]; at 33.0 µM 97% | [12]; at 100.0 µM 99% | [13]; at 33.0 µM 95% | [13]; at 100.0 µM 99% | [14]; at 11.0 µM 75% | [14]; at 33.0 µM 99% | [14]; at 100.0 µM 99% | [15]; [17] 78% | [15]; [18] 99% | [15]; at 50.0 µM 99.2% | [16]; at 11.0 µM 77% | [16]; at 33.0 µM 95% | [16]; at 100.0 µM 99%
inactive: [1]; at 1.2 µM 7% | [1]; at 3.7 µM 24% | [1]; at 11.0 µM 62% | [2]; at 1.2 µM -1% | [2]; at 3.7 µM 0% | [2]; at 11.0 µM 8% | [2]; at 33.0 µM 66% | [3]; at 1.2 µM 2% | [3]; at 3.7 µM 15% | [3]; at 11.0 µM 33% | [4]; at 1.2 µM 1% | [4]; at 3.7 µM -4% | [4]; at 11.0 µM 25% | [5]; at 1.2 µM 4% | [5]; at 3.7 µM 24% | [5]; [17] 21% | [5]; at 11.0 µM 65% | [6]; at 1.2 µM 1% | [6]; at 3.7 µM 5% | [6]; [17] 3% | [6]; at 11.0 µM 23% | [7]; at 1.2 µM 1% | [7]; at 3.7 µM 13% | [7]; at 11.0 µM 28% | [8]; [17] 54% | [9]; at 1.2 µM -5% | [9]; at 3.7 µM 3% | [9]; at 11.0 µM 18% | [10]; [17] 11% | [11]; at 1.2 µM 3% | [11]; at 3.7 µM 3% | [11]; [17] 28% | [11]; at 11.0 µM 18% | [12]; at 1.2 µM -4% | [12]; at 3.7 µM -4% | [12]; at 11.0 µM 24% | [13]; at 1.2 µM 1% | [13]; at 3.7 µM 11% | [13]; at 11.0 µM 36% | [14]; at 1.2 µM -13% | [14]; at 3.7 µM -14% | [16]; at 1.2 µM 15% | [16]; at 3.7 µM 40%
